PubChem BioAssay AID777 (Sanford-Burnham Center for Chemical Genomics, 2007)
Among all 96,000 compounds or so, about 19,000 (20%) were called active.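 Rule for the calls: active = blocking of liver enzyme CYP2C9 beyond about 50% at 5 µM (limit read from the data); inactive = the rest.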 Not all results are given here.

target: Cytochrome P450 2C9 (Homo sapiens) (UniProt P11712); test: blockers of cytochrome P450 2C9 activity – biochemical, luminescence, ADME assay, primary screen (AID 777); details: CYP2C9 Supersomes, luciferin-H conversion, at 5 µM, hits give high values
Sequence (P11712 whole entry, looked up): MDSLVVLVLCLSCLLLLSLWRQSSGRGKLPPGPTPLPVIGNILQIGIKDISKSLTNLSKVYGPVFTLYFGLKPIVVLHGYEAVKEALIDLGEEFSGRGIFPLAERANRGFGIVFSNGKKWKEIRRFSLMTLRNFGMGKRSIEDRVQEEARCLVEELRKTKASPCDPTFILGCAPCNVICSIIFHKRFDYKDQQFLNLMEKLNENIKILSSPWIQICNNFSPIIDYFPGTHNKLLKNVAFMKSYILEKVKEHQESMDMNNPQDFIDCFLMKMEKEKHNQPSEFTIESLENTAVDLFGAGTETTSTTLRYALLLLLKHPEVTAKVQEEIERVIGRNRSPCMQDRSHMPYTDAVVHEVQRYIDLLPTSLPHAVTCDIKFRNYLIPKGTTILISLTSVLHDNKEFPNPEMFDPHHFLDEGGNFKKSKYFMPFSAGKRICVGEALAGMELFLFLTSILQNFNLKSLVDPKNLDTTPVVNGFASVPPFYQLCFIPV

inhibition, active:
O=C(CN1CCN(c2ccc(Cl)cc2)CC1)N1CCCC1 57.4%, O=C(COC(=O)c1ccccc1C(=O)c1ccccc1)c1ccco1 90.4%, C1=C(CCNc2ncnc3c2cnn3-c2ccccc2)CCCC1 62%, CC(C)C(=O)Nc1cccc(C(=O)Nc2ccc3c(c2)OCO3)c1 57.2%, COc1ccc(OC)c(C(=O)CSc2nnc(-c3cccs3)o2)c1 54.4%, CNS(=O)(=O)c1cnccc1N1CCN(c2cccc(C)c2)CC1 57.7%, CCCc1nc2sc3c(c2c(=O)n1NC(=O)CCCl)CCCC3 85%, C=CCN1C(=O)C(O)(CC(=O)c2ccc(Cl)cc2)c2ccccc21 (centres undefined) 67.9%, Cc1[nH]nc(-c2ccc(OCc3cnn(-c4ccccc4)c3)cc2O)c1Oc1ccc(Cl)cc1 66.2%, O=S(=O)(Nc1ccccn1)c1ccc(Oc2ccccc2)cc1 81.4%, Cn1c(-c2sc3cc(C(F)(F)F)cnc3c2-c2ccccc2)n[nH]c1=S 51.7%, O=C1N(Cc2ccc3c(c2)OCO3)c2ccccc2C1(O)c1c[nH]c2ccccc12 (centres undefined) 79.7%, C=CCOC(=O)C1=C(C)NC(C)=C(C(=O)OCC=C)C1c1cccs1 96.8%, O=C(Nc1cccc(NC(=O)N2CCN(c3ccccc3)CC2)c1)N1CCN(c2ccccc2)CC1 54%, CCN1CCN(c2c(Cl)cccc2NC(=O)c2ccc(Br)o2)CC1 64.7%, CSCCC1NC2(C(=O)Nc3ccc(Cl)cc32)[C@@H]2C(=O)N(C3CCCC3)C(=O)[C@H]12 (some centres undefined) 76.1%, CCCOc1ccccc1C1CC(=O)Nc2cc3c(cc21)OCO3 (centres undefined) 94.4%, Cc1ccc(NC(=O)CN(C)S(=O)(=O)c2cnc[nH]2)cc1C 93.7%, O=C(Nc1nncs1)c1ccccc1NS(=O)(=O)c1cccs1 76.4%, CCCCSc1nc2c(c(=O)n1CC)SC(C)C2 (centres undefined) 51.2%

inhibition, inactive:
COc1ccc(C(=O)Cn2nnc(-c3ccc(N4CCOCC4)cc3)n2)cc1OC -6%, CC1=NN(C(C)C)C(=O)C1 12.8%, Cc1ccc2nc(Nc3ccccc3O)nc(-c3ccccc3)c2c1 13.8%, O=C(CSCc1cccs1)N1CCCC1 -22.8%, CCOC(=O)C1=C(O)CSC1=Nc1cccc(Cl)c1 9%, C=CCn1c(SCC(=O)c2ccc(Br)cc2)nnc1C(C)NC(=O)Cc1ccc(OC)cc1 (centres undefined) 30.7%, O=c1oc2c(Cl)cc(Cl)cc2cc1-c1nnc(Nc2ccccc2F)s1 -4.3%, C=CCSc1nc(Cc2ccc(Cl)cc2)nc2ccccc12 2.7%, COc1ccccc1C(=O)Nc1ccc(NC(=O)c2ccco2)c(C)c1 -177%, COc1cccc(C(=O)NNC(=O)c2ccccc2Br)c1 -182%, O=S(=O)(c1ccc2ccccc2c1)N1CCN(S(=O)(=O)N2CCOCC2)CC1 -53.6%, Cc1nnc(NC(=O)Nc2ccc(Cl)c(Cl)c2)s1 48.4%, O=C(CCn1c(=O)[nH]c2ccccc2c1=O)NCCCN1CCN(c2cccc(Cl)c2)CC1 29.1%, CCN1CCN(C(=O)c2ccccc2N(C)S(=O)(=O)c2ccc(C)cc2)CC1 -1.6%, N#Cc1ccsc1NC(=O)CN1CCCCC1 -15.3%, CC/C(C)=N/Nc1nc2sc3c(c2c(=O)[nH]1)CC(C)(C)OC3 30.9%, O=C(Cn1nnc(-c2ccc(CN3CCOCC3)cc2)n1)NC1CCCCC1 25.3%, O=C1CSC(c2ccccc2)N1c1nc(-c2ccc(Cl)cc2Cl)cs1 (centres undefined) 21.8%, COC(=O)CSC1=C(C#N)C(c2ccccc2OC)C(C(=O)OC)C(=O)N1 (centres undefined) 24%, CC(=O)OCc1cc2cc(C)ccc2[nH]c1=O -8%, CC(CO)N1CCS(=O)(=O)CC1 (centres undefined) -5.6%, N#CCCN(CCC#N)c1nnc(-c2ccccc2)s1 2.8%, COc1ccc(CCNC(=O)c2cc(-c3ccc4c(c3)OCO4)on2)cc1OC 6.7%, CC(C)CNC(=S)NNC(=O)c1ccccc1OC(F)F 3.6%, NC(=O)N1CCCC1C(=O)Nc1ccc(Cl)c(Cl)c1 (centres undefined) 14.9%, Cc1cc2ccccc2n1CCNC(=O)COc1ccc2ccccc2c1 33.5%, Nc1nc(SCCOc2ccccc2)n[nH]1 -8.6%, CCCCCCCC(=O)NC(Nc1ccccc1OC)C(Cl)(Cl)Cl (centres undefined) 12.1%, CS(=O)(=O)N(CC(=O)N1CCN(c2ccc(F)cc2)CC1)C1CCCCC1 21.6%, Cc1cc(O)ccc1-c1cnc2ccccc2n1 -7.4%, CCOC(=O)COc1ccc(Cl)cc1C1NC(=O)NC(C)=C1C(C)=O (centres undefined) 44.9%, O=C1CC(Sc2ncn[nH]2)C(=O)N1c1ccccc1 (centres undefined) -21.9%, O=c1c2ccccc2oc2nc(C3CCCCC3)n(Cc3ccco3)c(=O)c12 20.1%, CCOc1c(Cl)cc(/C=N/O)cc1OC -30%, CC1=NN(Cc2ccccc2)C(=O)/C1=C/c1ccc(N(C)C)cc1 14.4%, COc1ccc(C(=O)n2nc(-c3ccc(Cl)cc3)nc2N)cc1OC -12.4%, COCCCNC(NC(=O)c1ccc(C)cc1)C(Cl)(Cl)Cl (centres undefined) 4.7%, O=C(NCc1ccc(Cl)cc1)c1cc(=O)nc2sc(-c3ccccc3)nn12 2.9%, CCCCNC(=O)CCNC(=O)c1ccc(C(C)(C)C)cc1 41.3%, Cc1nnc(OCC(=O)NCCC2=CCCCC2)c2ccccc12 -29.1%, CCCn1c(SCC(=O)Nc2c(C)cccc2C)nnc1C(C)C 4.1%, CC(=O)Cc1nsc(NC(=O)c2csc3c2CCCC3)n1 30%, Cc1cccc(NC(=S)N2CCC(c3nc4ccccc4s3)CC2)c1 -16.4%, CCn1cc(C(=O)NCc2ccc3c(c2)OCO3)c2cc(OC)c(OC)cc2c1=O 31.5%, CNC(=O)CSc1nnc(CCc2ccccc2)n1-c1ccccc1 -17.6%, COc1ccc(OCC(=O)N2CCN(C(=O)COc3ccccc3)CC2)cc1 -2.8%, COC(=O)C1=C(C)N=C2SC(C)C(=O)N2C1/C=C/c1ccccc1 (centres undefined) 48.6%, Cn1cc(S(=O)(=O)N2CCN(c3ccc(F)cc3)CC2)c(=O)n(C)c1=O -8.1%, O=c1[nH]nc(Cc2ccccn2)c2ccccc12 -9.2%, Cc1csc(=NC(=O)c2ccccc2)n1CCO 32.3%, CCC(=O)Nc1nc(OC)cc(OC)n1 2.1%, CCCn1nnnc1NC(=O)COc1ccc(Cl)cc1C 46.7%, O=C(NC1CCCCC1)C1CC(=O)N(CCc2ccccc2)C1 (centres undefined) -4.8%, COc1ccc(N(CCC#N)S(=O)(=O)c2ccc(Cl)cc2)cc1 19.8%, O=C(N1CCOCC1)N(Cc1ccccc1)c1ccccn1 8.5%, O=S(=O)(Nc1nccs1)c1ccc2c(c1)OCCO2 -23.3%, O=C(Nc1ccccc1N1CCCCC1)c1ccc2nccnc2c1 28.1%, CCCCc1nccn1CCn1ccnc1CCCC -10.5%, Cc1noc(C)c1CSc1nnc2ccc3ccccc3n12 4.4%, COc1cc(NS(=O)(=O)c2ccc(N=Cc3c(C)[nH]n(-c4ccccc4)c3=O)cc2)nc(OC)n1 -9.3%, CCOC(=O)N1CCN(Cc2nc(N)nc(Nc3ccc(C)cc3)n2)CC1 15.5%, O=c1c2ccccc2c(-c2ccc(Br)cc2)nn1Cc1ccccc1 21.5%, COc1ccc2c(c1)CCc1c(C(=O)Nc3c(C)n(C)n(-c4ccccc4)c3=O)noc1-2 14%, CCc1c(C)sc(NC(=O)c2ccc(Br)o2)c1C(=O)OC -40.5%, O=C(CN1CCN(c2ncc(C(F)(F)F)cc2Cl)CC1)Nc1ccc2c(c1)OCO2 8.6%, CC(C)c1ccc(/C=C/C(=O)NNC(=O)c2cccnc2)cc1 6.3%, CCOc1ccccc1N=C1NC(=O)CS1 -11.8%, COc1ccc(C(=O)NCCc2ccc(S(N)(=O)=O)cc2)cc1OC -6.7%, COc1ccccc1N1CC(O)=C(c2nc3ccccc3s2)C1=N 26.8%, CC(Oc1ccc(Cl)cc1)C(=O)Nc1ncccn1 (centres undefined) 0.9%, COc1ccc(/C(N)=N/OC(=O)Oc2ccccc2)cc1 21.5%, O=C(c1ccc2c(c1)N(Cc1ccc(F)cc1)C(=O)CS2)N1CCOCC1 1.7%, Cc1ccc(C2CC(c3cccc(Br)c3)n3nc(N)nc3N2)cc1 (centres undefined) 5.1%, COc1ccc(C)cc1NC(=O)CSc1nc(SC)ns1 -3.2%, CCOc1ccc(C(CC(=O)O)NC(=O)COc2ccccc2)cc1 (centres undefined) 5.2%, COc1nc(-c2ccc(Cl)cc2)ccc1-c1noc(-c2cccs2)n1 23.2%, O=C1c2oc3ccccc3c(=O)c2C(c2cccc(O)c2)N1c1ccccn1 (centres undefined) 4.2%, Cc1ccccc1CSc1nnc(-c2ccccn2)n1N -28.8%, CS(=O)(=O)N1CCN(C(=O)c2cc3ccccc3oc2=O)CC1 -3.6%
